Measurements: ChEMBL document CHEMBL3988442, “University of Dundee, Small-Polar-MMV Screening Library” (2021)
In all, about 38,000 compounds went through this assay and about 1,200 (3.2%) showed an effect of 50% or more. The median lay at about -58%. This is one part of a sample in which strong results are shown more often than they occur.

test system: Plasmodium falciparum; test: Calibr Malaria Delayed Death Assay SOP; assay type: functional, organism-based; design: scale not given: in the data most compounds retested in dose-response had high values; settings: concentration 4.99e-06 (unit not given; other assays of the set use mol/L)

Point of comparison: `O=C1[C@H]2CC[C@H](CN(c3ncnc4ccsc34)C2)N1CC1CC1`, “Percent Effect” value -91.86%. Against it:
- Cc1ccc(-c2nc(CNS(=O)(=O)N(C)C)[nH]c2-c2ccccn2)cc1 — higher, -8.879%
- COCC(C)NCc1nc(-c2ccc(C)cc2)c(-c2ccccn2)[nH]1 (stereo unspecified) — higher, 45.68%
- Cc1ccc(-c2nc(CNC(C)CCO)[nH]c2-c2ccccn2)cc1 (stereo unspecified) — higher, 85.22%
- CCOc1ccc(Cl)cc1CNCCCn1ccnc1 — higher, 51.78%
- CCOc1ccc(Cl)cc1CCNC(=O)Cn1nc(C)ccc1=O — lower, -103.1%
- COCCCn1ccc(NC(=O)NCCCn2ccnc2)n1 — higher, -63.56%
- COc1cc(CNCCn2ccnc2)cc2c1OCO2.Cl — higher, -91.54%
- O=C(CN1CCOc2ccc(Cl)cc21)NCCCn1ccnc1 — higher, -34.55%
- CCOc1ccc(CNCCCn2ccnc2)cc1Br — higher, 79.67%
- CN(C)CCNCC1COCc2c(-c3ccnn3C)nnn2C1 (stereo unspecified) — higher, -61.69%
- O=C(c1cccc2ncccc12)N1CCC(Nc2cccnn2)CC1 — lower, -119.6%
- Cc1nc(CN2CCN(CCCc3ccccc3)CC2)no1 — higher, -34.84%
- COc1ccc(-c2nc(CNC3CCc4nc(C)nn4C3)no2)cc1 (stereo unspecified) — higher, -54.43%
- COc1cccnc1-c1ccc(F)c2c1OC(CN)C2 (stereo unspecified) — higher, 57.41%
- COc1cc(-c2ccc(F)c3c2OC(CN)C3)cc(OC)c1OC (stereo unspecified) — higher, -14%
- COc1cc(C)c(-c2ccc(F)c3c2OC(CN)C3)cc1C (stereo unspecified) — higher, 83.54%
- Cc1cc2n(n1)CC(CNCc1ccccc1Cn1cccn1)CN2 (stereo unspecified) — higher, -15.62%
- O=C(O)C(F)(F)F.O=C(O)C(F)(F)F.c1cncc(C2COC3(CCN(Cc4nccs4)CC3)C2)c1 (stereo unspecified) — higher, -1.865%
- CCN1CC2(CC1=O)CN(C(=O)c1ccco1)CCN(C(=O)C(C)C)C2 (stereo unspecified) — higher, -62.73%
- COCCCN(C)C(=O)c1cccc(Nc2cnccn2)c1 — lower, -92.25%
- N[C@H]1CN(C(=O)c2cnc3cc(Cl)ccc3c2O)C[C@@H]1C1CC1 — higher, -23.25%
- Cc1cc(Cl)ccc1C(=O)N1C[C@H](C2CC2)[C@@H](N)C1 — higher, 60.81%
- N[C@H]1CN(C(=O)c2ccc(Cl)cc2O)C[C@@H]1C1CC1 — higher, 32.78%
- N#CCSCCCN1CCN(C(=O)c2ccccc2F)CC1 — lower, -147%
- Cc1nnc(NC(=O)NCCCN2CCC(C(N)=O)CC2)s1 — higher, -23.13%
- CC1CC(NS(=O)(=O)c2ccc(C(F)(F)F)nc2)C1 (stereo unspecified) — lower, -159.1%
- O=c1ncn(-c2ccc(F)cc2)c2ncccc12 — lower, -138.9%
- O[C@H]1[C@H](n2cc(CN3CCCC3)nn2)c2ccccc2C12CCNCC2 — higher, 62.81%
- OCc1cn([C@@H]2c3ccccc3C3(CCNCC3)[C@H]2O)nn1 — lower, -123.5%
- COCc1cn([C@@H]2c3ccccc3C3(CCNCC3)[C@H]2O)nn1 — higher, -27.47%
